Here are results for 34 compounds from PubChem BioAssay (Tox21).

Inconclusive results are not listed. Entries that show only a call come without a potency. Calls of active or inactive are those of the source. Calls follow the shape of the full dose curve. Non-standard residues stand in square brackets, D forms with d. Residues, ends and D or L forms follow the SMILES beside them. *: point of attachment. Sta = CC(C)C[C@H](N)[C@@H](O)CC(=O)O; Isovaleryl = CC(C)CC(=O)*
Potency is read from the fitted curve at half-maximal effect.

For the experiment, the system named is thyroid hormone receptor (rat, GH3 cells). Kind of experiment: qHTS assay to identify small molecule agonists of the thyroid receptor (TR) signaling pathway (AID 743066). The conditions noted are these: GH3.TRE-Luc cells, TR agonist luciferase, 24 h; series mostly up to 83.9 µM. In general terms: Quantitative high-throughput screening tests each substance at several concentrations.
Turning to `CCN1CCN(C(=O)N[C@@H](C(=O)N[C@@H]2C(=O)N3[C@@H]2SC(C)(C)[C@H]3C(=O)O)c2ccccc2)C(=O)C1=O`, the Potency result was “inactive”.

With `COC(=O)c1ccccc1Cl`, the Potency result is “inactive”.

With `CC(C)C(C)C`, the Potency entry was “inactive”.

Consider `O=C(O)CCC(=O)Nc1ccc(S(=O)(=O)Nc2nccs2)cc1`, for which the Potency result was “inactive”.

Take `CCCC(C)C(O)CC` (centres undefined): the Potency result is “inactive”.

As for `C=C(C)C(=O)OCCCC`, the Potency entry is “inactive”.

Turning to `CC(C)CC(=O)N[C@H](C(=O)N[C@H](C(=O)N[C@@H](CC(C)C)[C@@H](O)CC(=O)N[C@@H](C)C(=O)N[C@@H](CC(C)C)[C@@H](O)CC(=O)O)C(C)C)C(C)C` (Isovaleryl-VV[Sta]A[Sta]-OH), the Potency result is “inactive”.

`CCOc1ccccc1OCCN[C@H](C)Cc1ccc(OC)c(S(N)(=O)=O)c1`: the Potency result was “inactive”.

Regarding `CC(C)OCCO`, the Potency result is “inactive”.

For `CC(=O)c1c(C)cc(C(C)(C)C)cc1C`, the Potency result was “inactive”.

For the compound `CCCCCCCCS(=O)(=O)O`, the Potency entry is “inactive”.

Consider `O=C[C@@H](O)[C@H](O)[C@H](O)CO`, for which the Potency entry was “inactive”.

Turning to `O=C1Nc2ccccc2C1=O`, the Potency result is “inactive”.

For the compound `CC1(C)CC(N)CC(C)(C)N1`, the Potency entry was “inactive”.

As to `CCCCCCCCOCCC#N`, the Potency result is “inactive”.

Turning to `CC(C)OC(=O)C(C(=O)OC(C)C)=C1SC=CS1`, the Potency entry was “inactive”.

As to `CC(C)(C)OC=O`, the Potency entry was “inactive”.

On to `C=CCN1CCc2nc(N)sc2CC1`, for which the Potency entry is “inactive”.

As for `O=Cc1ccccc1S(=O)(=O)O`, the Potency is 68.5 µM (active).

For the compound `Cc1ccc2ccccc2n1`, the Potency entry was “inactive”.

For the compound `CCCCCC(CC)OC(=O)CCCOc1ccc(Cl)cc1Cl` (centres undefined), the Potency entry is “inactive”.

For `CCc1ncc(C)[nH]1`, the Potency entry is “inactive”.

For `COc1cc(C(=O)NC2CCCNC2)cc(OC)c1OC` (centres undefined), the Potency entry was “inactive”.

Regarding `COc1ccc(Cl)cc1C`, the Potency result was “inactive”.

With `NC(=O)CC[C@@H](N)C(=O)O`, the Potency result was “inactive”.

Consider `NC[C@H]1O[C@H](O[C@H]2[C@H](O)[C@@H](O[C@H]3O[C@H](CO)[C@@H](O)[C@H](N)[C@H]3O)[C@H](N)C[C@@H]2N)[C@H](N)[C@@H](O)[C@@H]1O`, for which the Potency entry was “inactive”.

In the case of `COC(C)(C)CC(C)=O`, the Potency entry was “inactive”.

In the case of `CC[N+](C)(CC)CC`, the Potency result is “inactive”.

For the compound `CCOCCOCCOC(C)=O`, the Potency entry is “inactive”.

`CCCCCCCCCCCCCCCC/C=C/C1CC(=O)OC1=O` (centres undefined): the Potency entry was “inactive”.

For the compound `COc1cc(NS(=O)(=O)c2ccc(N)cc2)ncn1`, the Potency result is “inactive”.

As for `O=S(=O)(O)c1cc(I)c(O)c2ncccc12`, the Potency entry was “inactive”.

With `CCCCCCCCC1CO1` (centres undefined), the Potency entry is “inactive”.

Turning to `COc1ccc2cc(CCC(C)=O)ccc2c1`, the Potency entry was “inactive”.
